The values below come from PubChem BioAssay AID463188 (University of Pittsburgh Molecular Library Screening Center, 2010).

The nature of assay [1]: retest of Hck:Nef kinase inhibitor hits, confirmation, biochemical, Z-Lyte FRET, 384-well, p-Tyr peptide counterscreen (AID 463188). As to conditions: Recombinant Hck-YEEI:Nef, Z-Lyte FRET kinase assay; measured here: p-Tyr peptide counterscreen; at 10 µM. (Counterscreens check selectivity or assay interference.)
Assay [2] addresses Tyrosine-protein kinase HCK (Homo sapiens) (UniProt P08631). The description is as above. As to conditions: Recombinant Hck-YEEI:Nef, Z-Lyte FRET kinase assay; at 10 µM; stronger effect = higher value.

The structures appear in SMILES notation. Screen size: about 1,300 compounds; about 360 (28%) were called active.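 The calls were made as follows: active = average inhibition of at least 50%, with Z-scores no higher than 3 in both the phospho-tyrosine peptide and fluorescence counterscreens; inactive = the rest.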 A selection follows.

Tyrosine-protein kinase HCK (Homo sapiens), sequence (P08631 whole entry, looked up): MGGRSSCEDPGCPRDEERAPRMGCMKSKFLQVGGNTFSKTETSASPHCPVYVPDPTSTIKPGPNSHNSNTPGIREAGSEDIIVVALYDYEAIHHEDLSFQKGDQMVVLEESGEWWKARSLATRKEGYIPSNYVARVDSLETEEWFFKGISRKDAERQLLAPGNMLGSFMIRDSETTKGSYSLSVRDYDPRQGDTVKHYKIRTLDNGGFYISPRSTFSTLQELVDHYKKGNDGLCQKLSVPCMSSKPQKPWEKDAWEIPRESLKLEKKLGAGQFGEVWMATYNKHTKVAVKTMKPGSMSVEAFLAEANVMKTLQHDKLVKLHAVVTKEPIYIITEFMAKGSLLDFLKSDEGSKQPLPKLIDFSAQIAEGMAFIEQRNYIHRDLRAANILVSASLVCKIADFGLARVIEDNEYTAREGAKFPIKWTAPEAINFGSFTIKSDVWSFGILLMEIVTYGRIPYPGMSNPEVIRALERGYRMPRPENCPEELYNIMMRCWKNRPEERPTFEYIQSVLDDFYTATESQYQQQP

For the compound `N#Cc1c(-c2cccs2)nc(SCC(=O)c2ccc(Br)cc2)[nH]c1=O`, the z-score in assay [1] is -2.14. Moreover, the inhibition in assay [2] was 54.2% (active). As to `COC(=O)c1ccc(OCC(O)CN(CCO)CC(O)Cn2ccc3ccccc32)cc1` (configuration not stated), in assay [1], the z-score came to 3.64. The inhibition in assay [2] was -1.67% (inactive). In the case of `CCn1c(=N)c(C(=O)NCCCOC)cc2c(=O)n3cccc(C)c3nc21`, the inhibition in assay [1] was 192. For the compound `COc1cccc(CNC(=O)CCC2CCCN(Cc3ccc(OC(F)F)cc3)C2)c1` (configuration not stated), the z-score in assay [1] is 0.273. For the same compound, the inhibition in assay [2] is 13.3% (inactive). On to `Cc1cc(OC(=O)c2ccccc2Cl)ccc1N1C(=O)CCC1=O`, for which the z-score in assay [1] was 0.0636. Also, the inhibition in assay [2] is 11.5% (inactive). `Cc1cccc(-[n+]2c(-c3cccc(Br)c3)[nH]c3nc4ccccc4nc32)c1`: the z-score in assay [1] is -0.694. In addition, the inhibition in assay [2] was 13.5% (inactive). Consider `COc1ccc(N=Cc2c(O)[nH]c3ccccc23)cc1OC`, for which the z-score in assay [1] is 2.53. For the same compound, in assay [2], the inhibition is 67.3% (active). In the case of `Cc1ccc(-n2c(=O)c(C#N)cc3c(=O)n4ccccc4nc32)cc1C`, in assay [1], the inhibition came to 15.8.

Take `CCOc1ccc(-c2nc(N)ncc2-c2ccccc2OC)c(O)c1`: the z-score in assay [1] was -1.74. Besides, the inhibition in assay [2] is 63.2% (active). For `O=C1Oc2ccccc2C(=O)/C1=C/c1ccccc1O`, the z-score in assay [1] is -0.0667. For the same compound, the inhibition in assay [2] is 30.1% (inactive). Turning to `CCOc1ccccc1C1C(C(=O)OC)=CN(C)C=C1C(=O)OC`, the inhibition in assay [1] was 41.6. Turning to `CC(C)n1cnc2c(Nc3cccc(Cl)c3)nc(N(CCO)CCCO)nc21`, in assay [1], the z-score was -1.42. Further, the inhibition in assay [2] was 92.6% (active). On to `CCN(CC)c1ccc2cc(C(=O)O)c(=O)oc2c1`, for which the inhibition in assay [1] came to 180.

Take `O=C(Nc1ccncc1)c1cc(-c2ccccn2)nc2ccc(Br)cc12`: the z-score in assay [1] came out at 0.0526. For the same compound, in assay [2], the inhibition was 76.4% (active). `Cc1cccn2c(=O)c3cc(C#N)c(=O)n(CCCN4CCOCC4)c3nc12`: the inhibition in assay [1] was 248. Turning to `CCn1c(=O)c2cc(C(=O)Nc3cccc(C(C)=O)c3)sc2c2ccccc21`, in assay [1], the z-score came to 0.522. Besides, in assay [2], the inhibition is 30.2% (inactive). On the same counts, the results for `Clc1ccc2c(c1)C1=C(C(c3ccncc3)O2)C(c2ccc(Br)cc2)n2ncnc2N1` (configuration not stated) are 1.34 and 92.8% (active). On the same counts, the results for `O=C(CSc1cccc2cccnc12)N/N=C/c1cccnc1` are -0.0644 and 36.9% (inactive). For `O=C(Cc1ccccc1)Nc1cccc(C(=O)N/N=C/c2ccco2)c1`, the z-score in assay [1] was determined as -0.994. In assay [2], the inhibition is 30% (inactive). For `CCCCN(CCCC)CC(O)Cn1c2ccccc2c(=O)c2ccccc21` (configuration not stated), the inhibition in assay [1] was determined as 80.9. For the compound `COC(=O)Cc1cc(=O)oc2c(C)c(O)ccc12`, in assay [1], the inhibition came to 94.6.

`Oc1c(Cl)cc(Cl)c(Cl)c1Cc1c(O)c(Cl)cc(Cl)c1Cl`: the z-score in assay [1] was -1.64. Besides, the inhibition in assay [2] is 12.2% (inactive). `C=C(C)COc1ccc(-c2nc(N)ncc2-c2ccccc2OC)c(O)c1`: in assay [1], the z-score is -0.555. Besides, the inhibition in assay [2] was 55.8% (active). On to `CN(CC(=O)Nc1cccc(F)c1)CC(=O)Nc1cccc([N+](=O)[O-])c1`, for which, in assay [1], the z-score was -0.0694. For the same compound, the inhibition in assay [2] was 62.1% (active).

Consider `CC(=O)Oc1ccc2c(C)c(CC(C)O)c(=O)oc2c1` (configuration not stated), for which, in assay [1], the inhibition worked out at 122. With `O=[N+]([O-])c1cc(Cl)cc(/C=N/NC(=S)Nc2cc(S(=O)(=O)N3CCOCC3)ccc2Cl)c1O`, the z-score in assay [1] is -0.299. For the same compound, the inhibition in assay [2] is 63.6% (active).

For `CCCn1c(=NC(C)=O)c(C(=O)OCC)cc2c(=O)n3ccccc3nc21`, the z-score in assay [1] was 85.9. In assay [2], the inhibition is 33.1% (inactive).

Regarding `Cc1ccc(-c2cc(C(=O)NCc3cn(C)nc3C)c3cc(Br)ccc3n2)cc1`, the z-score in assay [1] is -0.98. Further, in assay [2], the inhibition was 46.1% (inactive).

As for `CN(C)S(=O)(=O)c1cccc(-c2nn(-c3ccccc3)cc2/C=C2\SC(=S)N(CC(=O)O)C2=O)c1`, the z-score in assay [1] came to -1.38. In assay [2], the inhibition was 38.1% (inactive). On to `COc1ccc(C(=O)n2nc(-c3ccc(Cl)cc3)nc2N)cc1OC`, for which the z-score in assay [1] is 3.28. Further, the inhibition in assay [2] was 2.06% (inactive). As for `O=C(Nc1ccc(S(=O)(=O)Nc2nccs2)cc1)c1cc(-c2ccncc2)nc2ccccc12`, the z-score in assay [1] came out at -0.658. For the same compound, in assay [2], the inhibition is 65.3% (active).

In the case of `Cc1ccc(/C=C/C(=O)Nc2ccc([N+](=O)[O-])c(NC(=O)/C=C/c3ccc(C)o3)c2)o1`, the z-score in assay [1] was -2.13. Further, in assay [2], the inhibition is 51.4% (active). As to `CN(C(=O)COC(=O)c1cc(-c2ccco2)nc2ccccc12)C1CCS(=O)(=O)C1` (configuration not stated), the z-score in assay [1] is 0.38. The inhibition in assay [2] is 49.5% (inactive). As to `Cc1ccc(SC(CC(=O)c2ccc(C(C)(C)C)cc2)C(=O)O)cc1` (configuration not stated), the z-score in assay [1] was found to be -0.516. For the same compound, the inhibition in assay [2] was 20.8% (inactive). Regarding `CC(C)(C)OC(=O)NCCCCCC(=O)N/N=C/c1coc2ccccc2c1=O`, the z-score in assay [1] is -0.798. For the same compound, the inhibition in assay [2] was 80.9% (active). Take `COc1cccc(C(=O)c2cc3ccc(O)cc3oc2=O)c1`: the inhibition in assay [1] stood at 51.8. `Cc1ccc(S(=O)(=O)c2c(N)n(C)c3nc4ccccc4nc23)cc1`: the z-score in assay [1] worked out at 15.1. For the same compound, the inhibition in assay [2] was 51.3% (inactive). With `Cc1cc(C)c2nc(-c3cccnc3)cc(C(=O)Nc3ccc(S(=O)(=O)Nc4onc(C)c4C)cc3)c2c1`, the z-score in assay [1] stood at -1.22. The inhibition in assay [2] is 40.5% (inactive). The matching figures for `O=[N+]([O-])c1cccc(Nc2c3ccccc3nc3ccccc23)c1`: 0.872 and 9.19% (inactive). As to `O=C(O)CCn1cc(/C=C/C(=O)c2ccc(Cl)cc2)c(-c2cccc(Br)c2)n1`, the z-score in assay [1] was -0.131. For the same compound, the inhibition in assay [2] was 24.8% (inactive). On the same counts, the results for `O=C(NNC(=O)c1csc(-c2cccnc2)n1)Nc1ccc(Cl)cc1` are -0.478 and 11.4% (inactive). In the case of `c1ccc(CSc2nnc(-c3ccco3)c(-c3ccco3)n2)cc1`, the z-score in assay [1] was 0.442. For the same compound, the inhibition in assay [2] is 26.4% (inactive).

As to `COC/C=C/C1=CC2=CC(=O)C(C)(OC(=O)CCC(=O)OC)C(=O)C2=CO1` (configuration not stated), the z-score in assay [1] was -0.884. Also, in assay [2], the inhibition was 43.8% (inactive). The matching figures for `OC(c1nnc(-c2ccccc2)o1)c1cccs1` (configuration not stated): -1.39 and 19.9% (inactive). `COC(=O)C1=CN(Cc2ccc(OC)c(OC)c2)C=C(C(=O)OC)C1c1cccs1`: the inhibition in assay [1] was 22.9. As to `Cc1cc(/C=N/Nc2ccc([N+](=O)[O-])cn2)c(C)n1-c1cccc(C(=O)O)c1`, in assay [1], the z-score was 0.131. Moreover, the inhibition in assay [2] is 38.5% (inactive).

In the case of `Cc1ncc(CC(=O)n2cc(C(=O)c3cc(Cl)ccc3O)cn2)s1`, in assay [1], the z-score was -1.16. Moreover, in assay [2], the inhibition was 75% (active). The matching figures for `O=C(NCc1ccccc1)C1CCCN(c2nc3ccsc3c(=O)s2)C1` (configuration not stated): 2.05 and 18.7% (inactive).

`COCCCn1c(-c2cccs2)nc2nc3ccccc3nc21`: the inhibition in assay [1] was determined as 61.4.
